# Measurements published in publication PMC7862700, “An all-to-all approach to the identification of sequence-specific readers for epigenetic DNA modifications on cytosine”.
# Key:
# Assay in all cases: DAPPL (digital affinity profiling via proximity ligation, sequencing); 10 mM Tris-HCl pH 7.5, 50 mM NaCl, 1 mM DTT, 4% glycerol, room temperature, 30 min; GST-TFs on glutathione beads, 16-mer random dsDNA library, 0.1% formaldehyde crosslink after washing; high values mean tight binding
# [1] = target: T1, FEV (Homo sapiens, UniProt Q99581 1-238); details: protein: recombinant; tags: N-terminal GST; dsDNA, one strand shown
# T1 sequence: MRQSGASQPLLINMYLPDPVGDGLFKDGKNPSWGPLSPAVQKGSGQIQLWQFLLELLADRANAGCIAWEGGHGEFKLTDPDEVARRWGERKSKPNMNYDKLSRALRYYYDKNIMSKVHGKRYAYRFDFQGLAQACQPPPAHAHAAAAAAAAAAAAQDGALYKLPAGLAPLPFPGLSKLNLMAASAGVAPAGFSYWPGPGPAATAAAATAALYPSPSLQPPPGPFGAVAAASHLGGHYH
# In short: (§1)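 Binding signal is each hexamer's read frequency for a factor divided by its frequency in the tag-only sample. The factors were GST-fused human transcription factors from yeast, captured on glutathione beads, DNA-barcoded and pooled with that sample. Pools were incubated with 200 nmole of a random double-stranded 16-mer DNA library in Tris/NaCl/DTT/glycerol buffer at room temperature for 30 min, then washed, crosslinked with 0.1% formaldehyde, proximity-ligated with BsaI/T4 ligase (1 h, 37 °C), PCR-amplified and sequenced on an Illumina NextSeq500.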
# [2] = target: ETV5 (Homo sapiens, UniProt P41161 1-510); details: protein: recombinant; tags: N-terminal GST; dsDNA, one strand shown
# In short: as §1
# [3] = target: HSF1 (Homo sapiens, UniProt Q00613 1-529); details: protein: recombinant; tags: N-terminal GST; chain copies: 3; dsDNA, one strand shown
# In short: as §1
# [4] = target: T2, SPIC (Homo sapiens, UniProt Q8N5J4 1-248); details: protein: recombinant; tags: N-terminal GST; dsDNA, one strand shown
# T2 sequence: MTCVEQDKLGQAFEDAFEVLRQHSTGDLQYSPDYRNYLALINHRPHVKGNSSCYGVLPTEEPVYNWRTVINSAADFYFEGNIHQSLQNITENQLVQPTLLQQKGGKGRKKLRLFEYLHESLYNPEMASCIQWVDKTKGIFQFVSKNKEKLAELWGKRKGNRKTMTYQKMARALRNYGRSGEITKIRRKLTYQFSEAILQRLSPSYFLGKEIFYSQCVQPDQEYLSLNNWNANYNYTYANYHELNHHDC
# In short: as §1
# [5] = target: ELF4 (Homo sapiens, UniProt Q99607 1-663); details: protein: recombinant; tags: N-terminal GST; dsDNA, one strand shown
# In short: as §1
# [6] = target: T3, ELK4 (Homo sapiens, UniProt P28324-2 1-405); details: protein: recombinant; tags: N-terminal GST; dsDNA, one strand shown
# T3 sequence: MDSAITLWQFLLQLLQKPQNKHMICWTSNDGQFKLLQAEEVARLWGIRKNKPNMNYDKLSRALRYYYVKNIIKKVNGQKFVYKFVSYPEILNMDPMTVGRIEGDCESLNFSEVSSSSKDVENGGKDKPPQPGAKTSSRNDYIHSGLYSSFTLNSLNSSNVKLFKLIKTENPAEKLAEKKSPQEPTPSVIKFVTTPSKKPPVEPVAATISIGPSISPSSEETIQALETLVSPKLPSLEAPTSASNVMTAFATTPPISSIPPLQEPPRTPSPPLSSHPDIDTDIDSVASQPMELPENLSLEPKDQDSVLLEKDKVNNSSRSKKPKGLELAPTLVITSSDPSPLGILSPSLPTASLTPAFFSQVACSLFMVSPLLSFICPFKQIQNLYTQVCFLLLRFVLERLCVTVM
# In short: as §1
# [7] = target: T4, ETV2 (Homo sapiens, UniProt O00321 1-342); details: protein: recombinant; tags: N-terminal GST; dsDNA, one strand shown
# T4 sequence: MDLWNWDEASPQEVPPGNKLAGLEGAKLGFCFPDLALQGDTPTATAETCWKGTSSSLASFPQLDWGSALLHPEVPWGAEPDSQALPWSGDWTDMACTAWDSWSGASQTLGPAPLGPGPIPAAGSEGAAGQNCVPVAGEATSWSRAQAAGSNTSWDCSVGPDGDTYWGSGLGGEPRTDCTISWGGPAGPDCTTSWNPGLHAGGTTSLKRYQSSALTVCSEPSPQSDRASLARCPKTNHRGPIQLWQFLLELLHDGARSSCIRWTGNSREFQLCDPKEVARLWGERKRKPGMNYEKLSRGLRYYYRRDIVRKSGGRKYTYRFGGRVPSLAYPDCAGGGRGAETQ
# In short: as §1
# [8] = target: T5, ELF3 (Homo sapiens, UniProt P78545 1-371); details: protein: recombinant; tags: N-terminal GST; dsDNA, one strand shown
# T5 sequence: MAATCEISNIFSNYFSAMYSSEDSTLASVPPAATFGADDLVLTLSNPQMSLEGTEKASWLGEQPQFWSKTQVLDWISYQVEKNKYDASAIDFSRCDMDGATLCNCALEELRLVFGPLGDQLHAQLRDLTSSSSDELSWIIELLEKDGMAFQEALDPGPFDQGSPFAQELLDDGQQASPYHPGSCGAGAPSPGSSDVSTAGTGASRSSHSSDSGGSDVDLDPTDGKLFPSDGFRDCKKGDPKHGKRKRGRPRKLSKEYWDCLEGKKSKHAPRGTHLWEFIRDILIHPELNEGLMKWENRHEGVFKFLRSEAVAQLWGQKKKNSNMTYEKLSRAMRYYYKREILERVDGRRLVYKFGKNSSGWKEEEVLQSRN
# In short: as §1
# [9] = target: CRX (Homo sapiens, UniProt O43186 1-299); details: protein: recombinant; tags: N-terminal GST; dsDNA, one strand shown
# In short: as §1
# Chain of ETV5 (P41161 whole entry): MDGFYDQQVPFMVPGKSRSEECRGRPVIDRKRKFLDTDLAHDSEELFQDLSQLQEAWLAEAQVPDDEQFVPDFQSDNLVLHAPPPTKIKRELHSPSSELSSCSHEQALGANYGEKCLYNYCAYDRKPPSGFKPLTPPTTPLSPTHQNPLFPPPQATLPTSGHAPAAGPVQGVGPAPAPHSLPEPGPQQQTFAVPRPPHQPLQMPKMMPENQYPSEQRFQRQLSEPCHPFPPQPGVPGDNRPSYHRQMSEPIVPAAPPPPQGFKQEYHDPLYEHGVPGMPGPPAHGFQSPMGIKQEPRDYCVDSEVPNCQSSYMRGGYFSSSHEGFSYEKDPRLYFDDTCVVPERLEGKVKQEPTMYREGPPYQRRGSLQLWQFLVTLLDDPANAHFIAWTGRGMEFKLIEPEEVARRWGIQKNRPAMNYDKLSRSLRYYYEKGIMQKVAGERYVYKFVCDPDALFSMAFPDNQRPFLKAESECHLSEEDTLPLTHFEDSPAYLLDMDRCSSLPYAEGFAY
# Chain of HSF1 (Q00613 whole entry): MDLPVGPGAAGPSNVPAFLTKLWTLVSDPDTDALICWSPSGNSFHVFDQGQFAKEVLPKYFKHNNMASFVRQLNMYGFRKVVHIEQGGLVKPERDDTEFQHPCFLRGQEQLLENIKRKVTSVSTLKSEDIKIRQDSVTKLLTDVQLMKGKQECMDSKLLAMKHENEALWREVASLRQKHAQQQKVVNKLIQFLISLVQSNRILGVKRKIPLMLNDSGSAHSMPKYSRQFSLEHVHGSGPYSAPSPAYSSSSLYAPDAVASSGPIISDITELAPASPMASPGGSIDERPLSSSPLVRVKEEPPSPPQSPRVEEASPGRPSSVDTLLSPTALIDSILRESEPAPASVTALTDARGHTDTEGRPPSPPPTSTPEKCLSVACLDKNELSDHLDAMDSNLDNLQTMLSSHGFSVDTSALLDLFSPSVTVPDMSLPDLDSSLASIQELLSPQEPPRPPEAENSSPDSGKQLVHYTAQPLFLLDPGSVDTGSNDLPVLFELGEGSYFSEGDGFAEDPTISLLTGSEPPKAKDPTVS
# Chain of ELF4 (Q99607 whole entry): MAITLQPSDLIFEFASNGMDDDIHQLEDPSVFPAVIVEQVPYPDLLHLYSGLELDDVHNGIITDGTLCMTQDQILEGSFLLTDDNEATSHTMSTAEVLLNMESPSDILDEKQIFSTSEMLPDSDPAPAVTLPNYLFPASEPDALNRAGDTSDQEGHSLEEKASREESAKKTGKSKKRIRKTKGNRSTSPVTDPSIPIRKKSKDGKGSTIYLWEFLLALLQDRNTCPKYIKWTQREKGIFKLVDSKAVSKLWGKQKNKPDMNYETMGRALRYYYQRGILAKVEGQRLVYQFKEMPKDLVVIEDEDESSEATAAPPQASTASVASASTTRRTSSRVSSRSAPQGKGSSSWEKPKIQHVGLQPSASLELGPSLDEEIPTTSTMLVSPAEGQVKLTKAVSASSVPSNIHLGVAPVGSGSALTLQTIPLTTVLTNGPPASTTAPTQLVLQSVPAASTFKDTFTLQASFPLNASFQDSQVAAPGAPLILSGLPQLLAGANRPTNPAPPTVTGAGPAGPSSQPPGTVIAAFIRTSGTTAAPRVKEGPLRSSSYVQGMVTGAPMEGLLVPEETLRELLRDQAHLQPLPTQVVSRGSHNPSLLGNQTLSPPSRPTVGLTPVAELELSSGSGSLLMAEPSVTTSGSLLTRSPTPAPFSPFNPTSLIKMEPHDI
# Chain of CRX (O43186 whole entry): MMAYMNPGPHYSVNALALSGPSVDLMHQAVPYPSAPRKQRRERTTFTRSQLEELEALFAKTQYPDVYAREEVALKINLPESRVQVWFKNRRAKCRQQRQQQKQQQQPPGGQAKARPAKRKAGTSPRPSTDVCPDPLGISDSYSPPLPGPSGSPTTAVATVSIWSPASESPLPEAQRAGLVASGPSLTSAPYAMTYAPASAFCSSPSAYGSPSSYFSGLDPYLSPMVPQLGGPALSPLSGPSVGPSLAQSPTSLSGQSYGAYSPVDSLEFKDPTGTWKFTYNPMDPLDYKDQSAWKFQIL
sequence,measurement,setting,value
AAGAAC,binding signal,[1],"1.19 fold enrichment (6-mer frequency, TF over GST control)"
same,binding signal,[2],"1.16 fold enrichment (6-mer frequency, TF over GST control)"
same,binding signal,[3],"1.63 fold enrichment (6-mer frequency, TF over GST control)"
same,binding signal,[4],"1.24 fold enrichment (6-mer frequency, TF over GST control)"
same,binding signal,[5],"1.2 fold enrichment (6-mer frequency, TF over GST control)"
same,binding signal,[6],"1.18 fold enrichment (6-mer frequency, TF over GST control)"
same,binding signal,[7],"1.13 fold enrichment (6-mer frequency, TF over GST control)"
same,binding signal,[8],"1.16 fold enrichment (6-mer frequency, TF over GST control)"
same,binding signal,[9],"1.28 fold enrichment (6-mer frequency, TF over GST control)"
